# Sampled rows, rich in hits. Any-hit rate of the full collection: about 4.8%.
# S2 tox – cell viability loss in ATXN counter-screen; actives 0.49% (n = 400,000); Potency, µM (doses to about 56.7 µM), most hits filed as cytotoxic; AID 651635; S2 cells (HEK-293 line with an ATXN2-luciferase reporter) viability, CellTiter-Fluor protease fluorescence, 24 h; further: potency means the concentration at half of the fitted maximal effect; nearly all actives have a fitted effect of over 40% in size
# ATXN2 expr inh – ATXN2 expression inhibition; HEK-293 ATXN2-luciferase reporter, luminescence, 24 h; Potency, µM (top dose mostly 57 µM), for inactives: top-dose activity change, negative = inhibition, hits mostly inhibitors; actives 0.72% (n = 360,000); AID 1745845; further: potency means the concentration at half of the fitted maximal effect; on the % scale 0 is the no-effect control and ±100 the full control effect; nearly all actives have a fitted effect of over 55% in size
#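 qHTS (up to 57 uM final) was run with 24 h compound exposure of reporter cells at 37 °C. Each well was multiplexed: SteadyGlo luminescence measured ATXN2-luciferase expression after a fluorogenic Gly-Phe-AFC viability readout (25 uM final).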
# IL-1B inflam inh – blocks inflammasome-driven IL-1 beta release. THP-1 LPS/ATP IL-1B secretion, AlphaLISA, 16 h; stronger effect = lower value. actives 4.7% (n = 360,000). activity change, % at 57.5 µM. AID 743279; in the data active means activity change below about -50%; inconclusive means mostly about -30% to -49%; further: on the % scale 0 is the no-effect control and ±100 the full control effect
#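 THP-1 cells pretreated 1 hr with compounds (up to 57.5 uM final), then stimulated with LPS (250 ng/mL final) plus ATP (1.25 mM final); secreted IL-1B measured by AlphaLISA after 16 hr, decreased signal indicating inhibition.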
# USP2a block – USP2a (human) protease inhibition; actives 0.01% (n = 330,000); Potency, µM (series often up to 38.3 µM), for inactives: at the top dose activity change, negative = inhibition, usual class: inhibitors; AID 463254; USP2 core, Ub-CHOP2 coupled fluorogenic reporter, 485/531; O75604;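 further: potency means the concentration at half of the fitted maximal effect; plate controls were DMSO wells for no effect and full inhibition by NEM control for full effect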
# Target sequence (O75604 whole entry, looked up): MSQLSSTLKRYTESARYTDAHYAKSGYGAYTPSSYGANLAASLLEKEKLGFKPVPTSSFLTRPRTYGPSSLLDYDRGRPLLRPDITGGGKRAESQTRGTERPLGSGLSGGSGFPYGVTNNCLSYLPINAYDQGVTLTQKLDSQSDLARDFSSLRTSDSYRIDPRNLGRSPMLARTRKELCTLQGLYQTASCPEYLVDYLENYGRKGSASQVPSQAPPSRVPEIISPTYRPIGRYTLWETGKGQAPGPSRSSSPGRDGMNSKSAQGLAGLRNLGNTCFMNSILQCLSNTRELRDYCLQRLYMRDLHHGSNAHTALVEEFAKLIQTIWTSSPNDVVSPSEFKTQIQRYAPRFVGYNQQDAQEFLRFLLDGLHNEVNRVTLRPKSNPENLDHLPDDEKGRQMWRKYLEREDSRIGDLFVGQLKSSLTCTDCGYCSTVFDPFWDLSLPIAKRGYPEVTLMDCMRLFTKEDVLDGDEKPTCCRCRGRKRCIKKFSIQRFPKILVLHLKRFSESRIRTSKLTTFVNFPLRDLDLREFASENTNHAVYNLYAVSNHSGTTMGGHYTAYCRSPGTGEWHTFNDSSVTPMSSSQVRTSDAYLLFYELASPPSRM
#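 Cell-free coupled assay: 10nM USP2 core preincubated 30min RT with compound in Tris-HCl pH 8.0/CaCl2/CHAPS buffer, then 25nM Ub-CHOP2 and 25nM reporter substrate; fluorescence (Ex 485/Em 531) read after 60min RT, normalized to NEM inhibition, concentration-response curves fitted.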
# USP1 inh – blocks the human USP1/UAF1 deubiquitinase complex; recombinant USP1/UAF1, Ub-Rhodamine cleavage fluorescence; Potency, µM (highest dose often 57.1 µM), inactives show at the top dose activity change, negative = inhibition, most hits filed as inhibitors; AID 743255; O94782; actives 0.23% (n = 390,000); further: potency means the concentration at half of the fitted maximal effect; on the % scale 0 is the no-effect control and ±100 the full control effect; nearly all actives have a fitted effect of over 60% in size
#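 High-throughput fluorogenic screen: 1nM USP1/UAF1 complex, Ub-Rho substrate 150nM final, 50mM HEPES pH 7.8 with 0.5mM EDTA, 0.1 mg/ml BSA, 1mM TCEP and 0.01% Tween-20.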
# The depositor's hits bear a star; i = inactive; ? = inconclusive; . = no result shown; [ ] = remark or other dose. Unless noted, the call rests on the fitted dose curve; in most records, active means well fitted curve in the direction sought with a large enough effect; inconclusive means small, poorly fitted or top-dose-only effect, or another doubt; inactive means no such curve, though single readings can be large; an effect the other way counts as inactive or inconclusive.
SMILES,S2 tox,ATXN2 expr inh,IL-1B inflam inh,USP2a block,USP1 inh
CCN(CC)CCCNC(=S)N1CCN(c2nc(-c3ccccc3)cs2)CC1,?,?,-50*,-1%,-20%
CN(C)CC1CCC/C(=C\c2ccc(OC(=O)/C=C/c3ccccc3)cc2)C1=O (stereo not drawn),.,25µM*,-111*,.,-17%
O=C(Nc1cccnc1Cl)c1cc([N+](=O)[O-])ccc1Cl,i,42%,-63*,4%,-3%
Nc1nc2c(ncn2[C@@H]2O[C@H](CNS(=O)(=O)C3CC3)[C@@H](O)[C@H]2O)c(=O)[nH]1,i,5%,11,.,.
C[C@@H]1CN(Cc2ccc3c(c2)CN(Cc2cccn2-c2cccnc2)CCO3)C[C@H](C)O1,i,.,.,.,.
CC(C)C[C@H](N)c1nnc(S(=O)(=O)Cc2ccc(F)cc2)o1,.,?,-117*,1%,-11%
O=c1[nH][nH]c(-c2ccccc2)c1-c1ccccc1,i,-1%,-14,.,-10%
O=[N+]([O-])c1ccc(Sc2nccn2Cc2ccccc2)c([N+](=O)[O-])c1,?,-8%,-108*,0%,-21%
COc1cccc(CNS(=O)(=O)c2c(C(=O)N3CCC(C)CC3)c(C)n(C)c2C)c1,.,.,.,.,-19%
CN(CC(=O)Nc1ccc(Cl)cc1)CC(=O)Nc1ccc(C(N)=O)cc1,i,-18%[11.3 µM],9,2%,-12%
COc1ccc(CN2C(=O)CN(S(C)(=O)=O)CC2(C)C(=O)NCc2ccccc2)cc1OC (stereo not drawn),.,.,-7,.,.
CCCC(=O)OCCNc1cc(SCc2ccco2)c2nonc2c1[N+](=O)[O-],i,-35%,?,4%,-8%
COc1ccc(Cc2c(Cl)ncnc2Cl)cc1,i,-17%,-111*,2%,-16%
COC(=O)COc1cccc(NC(=O)c2ccccc2)c1,i,-7%,-8,1%,-4%
CN(C)c1ccc(C(O)Cc2nc3ccccc3n2C)cc1 (stereo not drawn),i,33%,-54*,2%,-23%
O=C1CCCN1CCCNc1nc(NCc2cccs2)nc2ccsc12,?,-28%,-84*,.,.
O=C1[C@H]2[C@@H](c3ccc(F)cc3)N3C(=O)N(c4cccc(Cl)c4)C(=O)[C@@]3(Cc3ccccc3)[C@H]2C(=O)N1C1CCCCC1,i,8%,-50*,-2%,?
CC(C)CC(=O)Nc1ccc(N2CCN(C(=O)c3cccs3)CC2)cc1,i,-11%,-12,1%,-13%
O=C(c1nnsc1S(=O)(=O)c1ccc(Cl)cc1)N1CCOCC1,.,?,-106*,12%,-2%
O=[N+]([O-])c1ccc(N=Cc2ccc(Br)c([N+](=O)[O-])c2)cc1,i,16%,-99*,2%,-7%
COc1ccccc1CNS(=O)(=O)c1cc(C(=O)NCC2CCCO2)c(Cl)cc1Cl (stereo not drawn),i,-13%,-12,2%,-4%
CCN1CCCC1CNc1ncnc2c1[nH]c1ccc(Cl)cc12 (stereo not drawn),i,?,-110*,-2%,-6%
Cc1cc2ccccn2c1C(=O)c1cccc([N+](=O)[O-])c1,i,.,0,0%,0%
CCc1cnn2c(NCc3ccc[n+]([O-])c3)cc(N3CCCC[C@@H]3CCO)nc12,.,0.014µM*,.,.,.
C=C1CCC[C@]2(C)C[C@H]3OC(=O)C(CNCCN(CC)CC)[C@H]3CC12 (stereo partly drawn),i,-2%,-96*,-13%,-16%
SMILES,S2 tox,ATXN2 expr inh,IL-1B inflam inh,USP2a block,USP1 inh
CCOc1ccc(CCN2C(=O)C(=O)N([C@@H](Cc3ccccc3)CN3CCC[C@H]3CN3C(=O)C(=O)NC[C@@H]3Cc3ccccc3)C[C@@H]2Cc2ccc(O)cc2)cc1,i,-25%,-64*,.,.
Cc1cc(C)c(CSc2ncc(-c3ccc([N+](=O)[O-])cc3)[nH]2)c(C)c1,i,?,-59*,-8%,-14%
O=[N+]([O-])c1ccc(COc2cccc(CN3CCCC3)c2)cc1,i,1%,-22,.,?
O=C(/C=C/c1ccccc1)N1CCOCC1,i,6%,-1,3%,-17%
O=S(=O)(Nc1cc(Sc2ncn[nH]2)c(O)c2ccccc12)c1ccccc1,?,?,-95*,4%,2.2µM*
Cc1ccc(C(=O)Nc2ccncc2)cc1[N+](=O)[O-],i,-8%,-55*,0%,-6%
CC(C)C[C@H]1CN(CCCC[C@H]2CNC(=O)C(=O)N2Cc2ccccc2)C(=O)C(=O)N1CCc1ccc(O)cc1,i,-3%,0,.,.
O=Cc1cn(-c2ccccc2)nc1-c1ccccc1,i,.,-5,0%,-20%
CCN(CC)c1ccc(C(=C2C=CC(=[N+](CC)CC)C=C2)c2ccc(S(=O)(=O)O)cc2S(=O)(=O)[O-])cc1,?,?,-94*,.,?
Cc1ccc(C)c(OCC(=O)N2CCN(c3ncccn3)CC2)c1,i,-20%,2,-1%,-13%
CCOC(=O)c1nnc(-c2ccc(C)cc2)nc1Sc1ccccc1Cl,?,?,-97*,2%,-7%
Cc1ccc(C(=O)N/C(=C\c2ccc(-c3ccccc3[N+](=O)[O-])o2)C(=O)NCCCN2CCOCC2)cc1,i,-19%,58,0%,?
CCC(C)c1ccc(Nc2ncccc2C#N)cc1 (stereo not drawn),i,34%,0,1%,-27%
O=c1oc2ccccc2n1CSC1=NCCS1,i,30%,-107*,1%,-8%
COc1ccc2cc(C(=O)N/N=C/c3sc4ccccc4c3O)ccc2c1,i,?,1,18%,28µM*
CCOC(=O)c1nc2cc3n(c(C)c-2c1C)C(C)C(C)=C3C (stereo not drawn),i,-21%,-62*,1%,-15%
CC(C)c1ccc(CNCc2ccccc2)cc1,i,9%,-51*,4%,?
CCn1c(-c2ccccc2F)nc2cc(NC(C)=O)cc(C(=O)N3CCCCC3c3nccn3C)c21 (stereo not drawn),i,.,.,.,.
COC(=O)c1cc(S(N)(=O)=O)ccc1OC,i,7%,.,.,.
COc1ccc(Nc2c3c(nc4nncn24)CCC3)cc1Cl,.,.,.,.,12%
O=C1CCC(=O)O1,i,0%,-54*,-1%,-10%
CCN1CCN(C(=O)C(C)Sc2nc3nc(C)cc(C)n3n2)CC1 (stereo not drawn),i,8%,-51*,-2%,?
Cc1ccc(S(=O)(=O)NCc2ccc(C(=O)NCCCN3CCC(Cc4ccccc4)CC3)cc2)cc1,i,-9%,-65*,1%,6%
CC(=O)NCc1cc(Cl)c2cccnc2c1O,.,.,.,-10%,.

# High-throughput results: PubChem BioAssay, National Center for Advancing Translational Sciences (NCATS)
